# In PubChem BioAssay (NCI):
# Compounds without any hit were thinned out: in the full panel of roughly 83,000, 20% have a hit.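 How to read the values: 0–100, growth inhibition (40 = 60% inhibited); 0, no net growth; -100 to 0, cell death (-40 = 40% of starting cells died; -100 = all dead).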 Active and inactive are the calls of the source. Rule for the calls: active = growth percent below 10; inactive = the rest.
# System: HCC-2998 colon
# Assay: NCI-60 one-dose screen, 48 h (100 = growth as untreated, 0 = no growth, -100 = all killed)
# Conditions: 10 µM unless noted
row,Structure (SMILES),growth
1,Nc1nc(N)nc(N2CCCCC2)n1,106% (inactive)
2,O=C1NCC2CCCC1C2 (stereo not drawn),93.1% (inactive)
3,Cc1cc(CO)c(O)c(CO)c1,96.8% (inactive)
4,C#CC(O)c1ccccc1 (stereo not drawn),125% (inactive)
5,COc1ccc(Br)c(C=O)c1,86% (inactive)
6,COC(c1ccc2c(c1)OCO2)C(C)Br (stereo not drawn),105% (inactive)
7,O=C(O)c1ccccc1Cc1ccc2c(c1)CCCC2,115% (inactive)
8,O=[N+]([O-])c1ccc(-c2nc(N(CCO)CCO)c3ccccc3n2)o1,-93.2% (active)
9,O=Cc1ccc(Cl)c(Cl)c1,97.2% (inactive)
10,CCC(C)C1CCC(O)CC1 (stereo not drawn),107% (inactive)
11,CC(C)c1ncc([N+](=O)[O-])n1C,105% (inactive)
12,COc1ccc(/C=C\C(=O)/C=C/c2ccc(OC)cc2)cc1,-16% (active)
13,Nc1cc2c(cc1Cl)C(=O)c1ccccc1C2=O,69% (inactive)
14,Cc1ccc(Cc2ccc(C)cc2)cc1,100% (inactive)
15,N#C/C(=C\c1ccc2c(c1)OCO2)c1ccccc1,76.4% (inactive)
16,CCOC(=O)c1c[nH][nH]c1=O,98.5% (inactive)
17,CC(=O)c1cc(O)ccc1O,98.9% (inactive)

row,Structure (SMILES),growth
1,Nc1ccn(C2CC(N)C(CO)O2)c(=O)n1 (stereo not drawn),74.8% (inactive)
2,CNc1ccccc1C(N)=O,106% (inactive)
3,Cn1c(=O)[nH]c2ccccc2c1=O,112% (inactive)
4,NNC(=O)c1ccccc1N,112% (inactive)
5,COC(CCCl)c1ccc(Cl)cc1 (stereo not drawn),106% (inactive)
6,COc1ccc(C2CCCCC2=O)cc1 (stereo not drawn),107% (inactive)
7,O=[N+]([O-])c1c(Cl)ncnc1Cl,121% (inactive)
8,CCN(CC)c1ccc2nc3ccc(N=Nc4ccc(N(C)C)cc4)cc3[n+](-c3ccccc3)c2c1,-69.7% (active)
9,c1ccc2[nH]c(Cc3nc4ccccc4[nH]3)nc2c1,108% (inactive)
10,CC1=CC(=Nc2ccc(N(C)C)cc2)C=C(C)C1=O,96.1% (inactive)
11,O=C(O)Cc1cccc2ccccc12,95.9% (inactive)
12,Cc1nc(C)c(C(=O)O)cc1C(=O)O,101% (inactive)
13,Clc1ccc(/C=C/c2ccccn2)cc1,111% (inactive)
14,N#CC1(O)CCCCC1,93.3% (inactive)
15,CCNc1ncnc2[nH]ncc12,106% (inactive)
16,CC12CCC3c4ccc(O)cc4CCC3C1CCC2=O (stereo not drawn),102% (inactive)
